From PubChem BioAssay (Tox21)
Inconclusive results are not listed. A number with no mark means an inactive call. Active and inactive are the calls of the source. Calls come from the whole dose curve.

biological target: 5-hydroxytryptamine receptor 2A (Homo sapiens) (UniProt P28223); assay: 5-hydroxytryptamine receptor 2A (HTR2A) small molecule agonists, cell-based qHTS assay (AID 1963587); details: HTR2A-CHO cells, calcium flux fluorescence, agonist mode; series mostly up to 76.8 µM; activation: at the top concentration; note: nearly all actives have a fitted effect of over 30% in size
Sequence (P28223 whole entry, looked up): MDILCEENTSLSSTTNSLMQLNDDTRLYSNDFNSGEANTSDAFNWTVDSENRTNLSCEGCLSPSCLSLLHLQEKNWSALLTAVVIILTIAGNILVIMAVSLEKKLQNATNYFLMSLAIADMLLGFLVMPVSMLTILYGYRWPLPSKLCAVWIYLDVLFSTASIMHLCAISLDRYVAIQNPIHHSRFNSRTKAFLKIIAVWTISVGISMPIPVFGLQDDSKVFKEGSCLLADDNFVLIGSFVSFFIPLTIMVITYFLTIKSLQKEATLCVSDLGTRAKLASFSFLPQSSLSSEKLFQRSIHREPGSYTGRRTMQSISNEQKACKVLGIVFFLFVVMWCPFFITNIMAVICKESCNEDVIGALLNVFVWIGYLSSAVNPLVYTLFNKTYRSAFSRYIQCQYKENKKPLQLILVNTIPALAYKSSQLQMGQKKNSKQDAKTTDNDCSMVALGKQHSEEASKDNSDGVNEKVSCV
Description: National Center for Advancing Translational Sciences [NCATS]
Division of Preclinical Innovation [DPI]
U.S. Environmental Protection Agency [EPA]
National Institutes of Environmental Health Sciences [NIEHS]
National Toxicology Program [NTP]
U.S. Food and Drug Administration [FDA]
The HTR2A receptor is a subtype of the 5-HT2 receptor that belongs to the serotonin receptor family and is a G protein-coupled receptor (GPCR). The HTR2A-CHO cell line stably expressing human 5-hydroxytryptamine receptor 2A (HTR2A) can be used for screening agonists of interactions between 5-HT2 and its ligands. The HTR2A-CHO calcium flux assay is a homogeneous fluorescence-based assay for detecting the intracellular calcium level using FDSS kinetic plate reader system.
HTR2A-CHO cells were dispensed at 2000 cells/3uL/well in 1536-well black-clear bottom plates using a Multidrop Dispenser. After the assay plates were incubated at a 37 C/5% CO2 incubator for 18 h, 3 uL of Dye Loading Buffer was transferred to the assay plate by a Flying Reagent Dispenser. The assay plates were incubated at 37 C for 1h. For agonist mode, 23 nL of compounds dissolved in DMSO, positive controls or DMSO only was transferred to the assay plate by a pin tool. The fluorescence intensity in the plates was measured using FDSS 7000EX kinetic plate reader for 2 min at 1 sec intervals.
% is set by controls: 0 for no effect and ±100 for the full control effect; potency is the fitted concentration of half-maximal effect.

Compound | activation | Potency
CCC(C(=O)OCCN(CC)CC)c1ccccc1 (stereo not given) | 12% [at 35.6 µM] | 
Cc1nc2ccccn2c(=O)c1CCN1CCC(C(=O)c2ccc(F)cc2)CC1 | -12.9% [at 35.6 µM] | 
CC(=O)NC(=O)c1ccccc1O | 0.738% [at 35.6 µM] | 
C=C(C)C(=O)OCCN(CC)CC | 0.3% | 
CCCC1CCCC(=O)O1 (stereo not given) | 0.749% | 
O=C(O)c1ccc[n+]([O-])c1 | 1.52% [at 35.6 µM] | 
CC(C)=CCC1=C(O)c2ccccc2C(=O)C1=O | 16.1% | 
ON=C1CCCC1 | -0.764% | 
CC(C)(Oc1ccc(Cl)cc1)C(=O)OCCCOC(=O)C(C)(C)Oc1ccc(Cl)cc1 | -10.1% [at 35.6 µM] | 
CCCCCCCCCC(=O)OCC | -0.0218% | 
CCCCCCCCCCCCCCCCCC(=O)OCCCCCCCCCCCCCC(C)C | 0.644% | 
CC(=O)N(CC(=O)N(C)C)c1ccccc1 | -9.14% [at 35.6 µM] | 
O=c1c2ccccc2nnn1CCl | 0.255% | 
CCCCCCCC(=O)OCC | 3.66% | 
CCCCCCC(CO)CCCC (stereo not given) | -2.52% | 
Cc1cccc(C)c1C | -0.143% | 
C=C(C)CCCC(C)CCO (stereo not given) | -2.38% | 
Cc1ccc2oc(CN(Cc3ccccc3)C(=O)Nc3c(F)cc(F)cc3F)c(-c3ccc(Cl)cc3)c2c1 | 4.75% | 
CCN(CC)CCOc1ccccc1C(=O)CCc1ccccc1 | -0.554% [at 35.6 µM] | 
CCOC(=O)CC(C)O (stereo not given) | 12% | 

Compound | activation | Potency
CCCCCCCCCC(=O)N(C)C | 2.23% | 
Nc1cc([N+](=O)[O-])cc(Cl)c1O | -0.91% | 
CC(=O)Nc1ccc(N)cc1 | 4.39% | 
CCCCOC(=O)/C=C\C(=O)OCCCC | -0.179% | 
CC(C)C[P+](C)(CC(C)C)CC(C)C | 9.26% | 
Cc1cc(C)c(C=O)c(C)c1 | -4.4% | 
NCCS | 0.293% [at 35.6 µM] | 
CC(=O)OCC(=O)[C@@]1(O)CC[C@H]2[C@@H]3CCC4=CC(=O)C=C[C@]4(C)[C@@]3(F)[C@@H](O)C[C@@]21C | 0.968% [at 35.6 µM] | 
CN1CCN(c2cc3c(cc2F)c(=O)c(C(=O)O)cn3-c2ccc(F)cc2)CC1 | 3.13% [at 35.6 µM] | 
CC(C)C(=O)OC/C=C/c1ccccc1 | -1.79% | 
CCOC(=O)c1cccnc1 | -1.95% [at 35.6 µM] | 
CCCCCCCCCCCCCCCCCCN(C)C | -8.72% [at 35.6 µM] | 
Clc1cc(Cl)c(Cl)nc1Cl |  | 24.6 µM (active)
OCC(O)[C@@H](O)[C@H](O)[C@H](O)CO[C@H]1O[C@H](CO)[C@@H](O)[C@H](O)[C@H]1O (stereo not given in full) | 4.02% | 
CN=C(NC#N)Nc1ccc(C2=NNC(=O)CC2C)cc1 (stereo not given) | 17.7% [at 35.6 µM] | 
O=C(O)c1ccc(Cl)cc1Cl | -4.45% | 
Cn1nnc2c(C(N)=O)ncn2c1=O | -0.213% [at 35.6 µM] | 
O=C(CCBr)N1CCN(C(=O)CCBr)CC1 | -1.41% [at 35.6 µM] | 
C=COCC1CCC(COC=C)CC1 (stereo not given) | 1.24% | 
C=CC(=O)OCCOC(=O)CCC(=O)O | -0.562% | 
